ANO1 activ: activates or potentiates the mouse TMEM16A chloride channel; Q8BHY3; HEK293 TMEM16A/YFP-H148Q/I152L, iodide quench fluorescence; stronger effect = lower value; B-score at 10 µM; 0.3% of 340,000 active;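 active means fluorescence-ratio B-score plate-corrected deviation score at least 3 library SD below zero, with starting fluorescence score within 5 deviations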;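 further: channel opened by trigger with iodide after compound preincubation; score built on the fluorescence ratio of max minus min over baseline; more negative score means more quench and so TMEM16A activation or potentiation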
Target sequence (Q8BHY3 whole entry, looked up): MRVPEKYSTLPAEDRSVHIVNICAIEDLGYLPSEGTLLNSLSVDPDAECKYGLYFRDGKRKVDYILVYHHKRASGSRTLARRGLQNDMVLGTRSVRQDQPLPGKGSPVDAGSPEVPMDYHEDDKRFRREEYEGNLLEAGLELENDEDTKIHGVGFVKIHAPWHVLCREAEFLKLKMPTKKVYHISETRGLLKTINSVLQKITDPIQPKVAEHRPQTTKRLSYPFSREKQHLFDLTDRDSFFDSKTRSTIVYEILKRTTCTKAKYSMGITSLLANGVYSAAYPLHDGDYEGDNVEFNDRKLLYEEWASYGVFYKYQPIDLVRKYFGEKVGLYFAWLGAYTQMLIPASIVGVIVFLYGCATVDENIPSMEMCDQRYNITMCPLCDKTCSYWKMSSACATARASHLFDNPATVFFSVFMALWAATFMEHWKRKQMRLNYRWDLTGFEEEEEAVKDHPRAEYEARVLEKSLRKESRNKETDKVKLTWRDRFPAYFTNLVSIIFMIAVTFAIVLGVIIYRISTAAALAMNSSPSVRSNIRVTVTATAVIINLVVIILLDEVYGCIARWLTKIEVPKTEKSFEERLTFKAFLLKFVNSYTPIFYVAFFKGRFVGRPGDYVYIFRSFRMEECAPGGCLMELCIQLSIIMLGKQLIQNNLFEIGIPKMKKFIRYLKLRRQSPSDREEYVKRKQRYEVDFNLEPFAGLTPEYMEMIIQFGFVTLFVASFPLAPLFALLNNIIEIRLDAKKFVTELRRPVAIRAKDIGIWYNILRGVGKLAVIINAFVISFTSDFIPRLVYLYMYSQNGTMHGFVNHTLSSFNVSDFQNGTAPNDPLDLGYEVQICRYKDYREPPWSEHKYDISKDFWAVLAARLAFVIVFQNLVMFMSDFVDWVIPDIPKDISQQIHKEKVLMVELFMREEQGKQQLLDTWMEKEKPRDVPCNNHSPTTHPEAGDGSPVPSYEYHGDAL
Rce1 inhib: inhibitors of yeast Ras-converting enzyme. Q03530. yeast membranes, quenched prenylated peptide cleavage fluorescence. calls only. 0.27% of 290,000 active;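 active means fall in fluorescence gain of 50% or more versus controls, with final raw signal at or below 3038400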;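 further: plate controls were neutral control wells for no effect and wells lacking membranes for full effect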
Kir21 block: inhibitors of mouse Kir2.1 inward-rectifier potassium channel. P35561. HEK293-Kir2.1, FluxOR thallium flux fluorescence; stronger effect = lower value. B-score at 10 µM. 0.85% of 310,000 active;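 active means fluorescence ratio B-score at or below minus 3 SD of library scores, with starting-brightness B-score within 2 SD, cut at about -4.2 in these data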;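 further: channel flux triggered by added potassium and thallium sulfate stimulus; B-score of peak minus minimum fluorescence over baseline after thallium stimulus; more negative B-score means stronger Kir2.1 block with less thallium influx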
CHT PAM: allosteric activators of human choline transporter CHT | Q9GZV3 | CHT-expressing cells, membrane potential dye, choline EC20; stronger effect = higher value; LV-AA mutant CHT in HEK293 cells | B-score at 10 µM | 0.49% of 310,000 active | AID 488977;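 active means initial fluorescence not abnormally high and integrated response B-score, plate-corrected, over 3 SD above library mean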
TMEM16A inh: blocks the mouse calcium-activated chloride channel TMEM16A | Q8BHY3 | HEK293 TMEM16A/YFP iodide influx fluorescence, ionomycin | normalized B-score (activity score, 25-100; higher = stronger inhibition) at 10 µM | 1.2% of 310,000 active;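 active means ratio plate-corrected score three or more library SD toward inhibition, starting fluorescence score within five deviations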;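 further: score derived from kinetic fluorescence span divided by baseline fluorescence per well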
CHT block: inhibitors of human choline transporter CHT; Q9GZV3; CHT-expressing cells, membrane potential dye, choline response; stronger effect = lower value; B-score at 10 µM; 0.86% of 310,000 active; AID 488975;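 active means B-score over 3 SD under the library average, and starting fluorescence ratio not unusually high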;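 further: choline stimulus applied at its EC90 after an EC20 pre-addition; B-score computed on integrated fluorescence ratio after choline addition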
* marks the source's active call; other numbers are inactive results; i = inactive; / = not tested or not shown; + = active, no number; ! = not active in a repeat. Hits are enriched below; roughly 3.2% of the tested compounds scored in any of these assays.

SMILES	ANO1 activ	Rce1 inhib	Kir21 block	CHT PAM	TMEM16A inh	CHT block
Cc1ccc(-c2ccc(/C=C3\C(=O)ON=C3c3ccccc3)o2)c([N+](=O)[O-])c1	-5.65*	i	-0.45	i	100*	i
CCOC(=O)C1=C(O)C(=O)N(CCCn2ccnc2)C1c1ccc(OC)cc1 (stereo not drawn)	/	i	-0.91	i	i	i
COc1ccc(CN2CCCCC2C(=O)Nc2ccc(OC)c(OCC(C)C)c2)cc1OC (stereo not drawn)	i	+	1.37	i	i	i
Cc1nc(Sc2nnnn2-c2ccccc2)c(C#N)c(C)c1C	i	i	-4.87*	i	i	i
Cc1ccc(S(=O)(=O)/N=C2/NC(=O)/C(=C/c3ccncc3)S2)cc1	/	i	-3.48	i	i	-5.34*
CCN(CC)S(=O)(=O)c1ccc(-c2nnc(SCC(C)=O)o2)cc1	i	i	0.05	i	i	i
COc1ccccc1CNC(=O)c1ccccc1N	i	+	0.26	i	i	i
COc1ccc(CCNc2nc(C)nc3c2oc2ccccc23)cc1OC	i	i	-2.16	i	i	i
CCOC(=O)c1cnc2ccc(OCC)cc2c1NCc1ccccc1OC	i	i	0.95	i	100*	i
COC(=O)c1c(NS(=O)(=O)Cc2ccccc2)sc2c1CCCC2	i	i	-0.48	i	i	i
N#CC(/C(=N/S(=O)(=O)c1cccs1)c1ccccc1)c1nc2ccccc2[nH]1 (stereo not drawn)	i	+	-0.19	i	i	i
CCC1(CC)Cc2ccccc2C(N)=C1C#N	-53.1*	i	-1.67	i	i	i
Cc1cc(NC(=O)COC(=O)CCNS(=O)(=O)c2ccccc2)n(-c2ccccc2)n1	i	i	-0.67	i	i	i
CCOc1ccc(N(CC(=O)NC2CCCCC2)C(=O)CCC(=O)Nc2cc(C)ccn2)cc1	i	i	0.79	i	i	i
CCOC(=O)c1sc(NC(=O)CSc2nc(-c3ccco3)cc(C(F)(F)F)n2)c(C(=O)OCC)c1C	-7.66*	/	/	/	/	/
CCc1cc(SC#N)cc(CC)c1NC(=O)CCl	i	i	-0.2	i	i	i
C/C(=N\NC(=O)c1nnn(-c2nonc2N)c1CN1CCOCC1)c1ccc(CC(C)C)cc1	i	i	-1.03	i	i	i
C=CCc1ccccc1OCC(O)CN1CCN(Cc2ccc3c(c2)OCO3)CC1 (stereo not drawn)	i	i	-4.56*!	i	i	i
CCC(=O)NC(c1ccc([N+](=O)[O-])cc1)c1c(O)ccc2ccccc12 (stereo not drawn)	i	i	-2.17	i	i	i
O=C(COC(=O)COc1ccc(Cl)cc1)NCc1cccs1	i	i	-0.01	i	i	i
COc1ccc(CNC(=O)COC(=O)C(CCSC)NC(=O)c2ccco2)cc1OC (stereo not drawn)	i	/	/	/	/	/
Cc1cc2cc(C#N)c(NCCNC(=S)NCCCN3CCOCC3)nc2cc1C	i	+	0.56	i	i	i
COc1ccc(-c2[nH]ncc2CN(CCO)CC23CC4CC(CC(C4)C2)C3)c(OC)c1	i	i	-5.59*	i	i	i
CCOC(=O)N1CCN(C(=O)c2ccc(Cn3c(=S)[nH]c4ccc(Br)cc4c3=O)cc2)CC1	i	i	1.55	i	100*	i
CNC(=S)NNC(=O)c1sc(-c2cc(C)on2)nc1C	i	i	-0.38	i	i	i
SMILES	ANO1 activ	Rce1 inhib	Kir21 block	CHT PAM	TMEM16A inh	CHT block
CC(OC(=O)C1CCCC1)C(=O)Nc1ncc(Cl)cc1Cl (stereo not drawn)	i	/	/	/	/	/
COc1ccc(CNC(=O)COC(=O)c2cc(S(=O)(=O)N3CCOCC3)ccc2O)cc1OC	i	/	/	/	/	/
COc1ccc(C2C(C(=O)N3CCCC3)c3cc(OC)c(OC)cc3C(=O)N2C)cc1OC (stereo not drawn)	i	i	-0.08	i	i	i
Cc1ccc(NC(=O)Nc2c(C)[nH]c(=O)[nH]c2=O)cc1Cl	i	i	-1.29	i	i	i
Cc1ccc(S(=O)(=O)/N=C2/NC(=O)/C(=C/c3ccccc3)S2)cc1	i	/	-0.16	i	100*	i
Cc1cc(C)c2cc(C#N)c(N3CCCN(C(=S)NCCCN(C)C)CC3)nc2c1	i	i	-6.6*	i	i	i
O=C(O)C1(Nc2ccc(Br)cc2)CCCC1	i	/	/	/	/	/
CC(C)c1ccc(C2=C(O)c3ccccc3C(=O)C2=O)cc1	i	i	1.98	i	25*	i
COc1cc(/C=C(\C#N)c2nc3ccccc3s2)cc([N+](=O)[O-])c1O	-16.2*	/	-0.51	/	/	/
Cc1[nH]c2ccccc2c1C(=O)CN1CCN(c2ccc(Cl)cc2)CC1	i	i	0.9	i	i	i
COC(=O)c1scc(C)c1N1C(=O)c2ccccc2C1=O	i	i	0.89	i	i	i
COC(=O)N/N=C/c1sc(N2CCCCC2)nc1-c1cccs1	i	i	0.32	i	i	i
COc1ccccc1CNC(=O)c1sccc1-c1ccccc1	i	i	-6.56*	i	i	i
CCS(=O)(=O)C1=NN2C(=N)/C(=C\c3ccc(OS(=O)(=O)c4ccccc4)c(OC)c3)C(=O)N=C2S1	/	i	0.88	i	i	-5.35*
COc1ccc(-c2cn(CCO)c(CCN)n2)cc1	i	/	/	i	i	i
O=C(OCn1nnc2ccccc2c1=O)c1cccnc1Cl	i	i	-0.47	i	100*	i
CSc1ccccc1OCc1cc(C(=O)N2CCC(Oc3cccnc3)CC2)no1	i	i	0.63	i	25*	i
Cc1cc(C)nc(SCc2ccc(C(=O)N/N=C/c3ccco3)cc2)n1	i	i	-4.32*	i	i	i
CCOC(=O)CC(NC(=O)Cc1ccc(F)cc1)c1ccccc1Cl (stereo not drawn)	i	i	0.01	i	i	i
O=C(Nc1cccn(Cc2c(Cl)cccc2Cl)c1=O)C1CC1	i	i	-0.34	i	i	i
CC(C)(C)[C@H]1COC(=O)[C@H](NC(=O)OCC2c3ccccc3-c3ccccc32)C/C=C\C[C@@H](CC(=O)N(CCO)Cc2ccccc2)C(=O)N1	i	/	/	/	/	/
CN(c1ccccc1)S(=O)(=O)c1ccc(-c2ccccc2)cc1	i	i	0.27	i	25*	i
CC12CCC(=O)N1C(C(=O)NNC(=O)c1ccccc1)CS2 (stereo not drawn)	i	i	-1.65	i	i	i
CCNS(=O)(=O)c1ccc(CCC(=O)N2CCCC2)cc1	i	i	-0.79	i	i	i
Oc1ccc(/C=N/n2cc(-c3ccccc3)[nH]c2=S)cc1	i	+	0.03	i	i	i
COC(=O)Cc1ccc(NC(=S)NCc2ccccc2OC)cc1	i	i	-0.02	i	i	i
